IL1B secr inh: blocks inflammasome-driven IL-1 beta release. activity change, % at 57.5 µM. 360,000 compounds, 4.7% hits. THP-1 LPS/ATP IL-1B secretion, AlphaLISA, 16 h; hits give low values; in the data active = activity change below about -50%; inconclusive = mostly about -30% to -49%; note: % is set by controls: 0 for no effect and ±100 for the full control effect
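THP-1 cells pretreated 1 hr with compounds (up to 57.5 uM final), then stimulated with LPS (250 ng/mL final) plus ATP (1.25 mM final); secreted IL-1B measured by AlphaLISA after 16 hr, decreased signal indicating inhibition.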
SW480 rerep: induces DNA re-replication in SW480 colon adenocarcinoma cells. SW480 DNA re-replication, Hoechst DNA content imaging, 48 h. Potency, µM (doses to about 46.1 µM), inactives show at the top dose re-replication activation, usual class: activators. 340,000 compounds, 1.8% hits; note: potency is the fitted concentration of half-maximal effect; % of control where 0% means no effect; nearly all actives have a fitted effect of over 55% in size
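250 cells/well; 23 nL cpd via pin tool; 48 hr, 37 C, 5% CO2; Hoechst 40 min; imager read of total nuclear intensity, ex 405/em 500-530 nm.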
DT40 TDP1 CPT: growth inhibition of DT40 Tdp1-/-;hTDP1 cells with camptothecin (screen for TDP1 inhibitors). chicken DT40 Tdp1-/-;hTDP1 cells + 20 nM CPT, ATP luminescence, 48 h. Potency, µM (series often up to 46.2 µM), inactives show at the highest dose activity change, negative = growth inhibition, actives largely listed as inhibitors. 420,000 compounds, 12% hits; note: potency is the fitted concentration of half-maximal effect; % is set by controls: 0 for no effect and ±100 for the full control effect; nearly all actives have a fitted effect of over 55% in size
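Cell growth measured by CellTiter-Glo luminescence after a minimum 48 h, 37 C compound exposure with 20 nM CPT in Tdp1-knockout DT40 cells stably expressing hTDP1, seeded 400/well; qHTS titration format.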
BCR signal inh: inhibitors of chronic active B-cell receptor signaling | Potency, µM (highest dose often 46.1 µM), for inactives: at the highest dose activity change, negative = inhibition, usual class: inhibitors | ABC-DLBCL IkBa-CBG/CBR reporter, luminescence ratio, 4 h | 340,000 compounds, 0.05% hits; active = well fitted inhibition curve with a large enough effect in the signal ratio, with a control signal flat, not every such curve was filed as active; inconclusive = small, poorly fitted or top-dose-only effect, or effect the other way, or a change in a side signal; the % refers to the signal ratio;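 note: potency is the fitted concentration of half-maximal effect; plate controls were basal doxycycline-induced cells for no effect and cells given 10 µM MG132 for full effect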
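Doxycycline induced both beetle luciferases in TMD8 lymphoma cells; IKK-driven degradation limits the IkappaBalpha-fused green signal, while red luminescence normalises for cell number and nonspecific effects. Compounds tested up to 46 uM, 4 hrs.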
MCF10A rereplic: induces DNA re-replication in MCF 10a normal breast cells. MCF 10A DNA re-replication, Hoechst nuclear intensity, 48 h. Potency, µM (titrated, usually from 46.1 µM), for the others: at the top dose activity, positive = re-replication, actives largely listed as activators. 350,000 compounds, 2.9% hits. AID 624296; note: potency is the fitted concentration of half-maximal effect; % of control where 0% means no effect; nearly all actives have a fitted effect of over 50% in size
DT40 TDP1 no CPT: qHTS for Inhibitors of human tyrosyl-DNA phosphodiesterase 1 (TDP1): qHTS in cells in absence of CPT; Potency, µM (top dose mostly 46.2 µM), without a hit: top-dose activity change, negative = growth inhibition, most hits filed as inhibitors; AID 686978, 2013; DT40 Tdp1-/- hTDP1 cells, no CPT, ATP luminescence, 48 h; 420,000 compounds, 15% hits; note: potency is the fitted concentration of half-maximal effect; % is set by controls: 0 for no effect and ±100 for the full control effect; nearly all actives have a fitted effect of over 55% in size
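Chicken DT40 Tdp1-/- cells complemented with human TDP1, screened without camptothecin (DMSO vehicle only), 400 cells/well. Compounds pin-transferred, cells incubated at 37 °C for at least 48 hr. Growth read as ATP-dependent luminescence (CellTiter-Glo, 30 min at RT).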
The depositor's hits bear a star; ? = inconclusive; . = not tested or not shown; [ ] = remark or other dose. A selection: hits, their analogues and other compounds. The true share with any hit is near 19%. Unless noted, calls come from the whole dose curve; as a rule, active = well fitted curve in the direction sought with a large enough effect; inconclusive = small, poorly fitted or top-dose-only effect, or another doubt; inactive = no such curve, though single readings can be large; an effect the other way counts as inactive or inconclusive.

SMILES	IL1B secr inh	SW480 rerep	DT40 TDP1 CPT	BCR signal inh	MCF10A rereplic	DT40 TDP1 no CPT
O=C(Nc1ccc(F)cc1)c1cc(S(=O)(=O)Nc2ccc(F)cc2)cs1	20	23%	?	4%	43%	29µM*
CC(C)OCCCNC1=C(Cl)C(=O)c2ccccc2C1=O	.	-4%	?	?	?	?
CN(C)Cc1csc(Nc2ccc(C(=O)c3ccccc3)cc2)n1	-28	.	18µM*	.	.	?
Cc1cc(NC(=O)CSc2nc(-c3cccs3)nc3ccccc23)no1	26	5.8µM*	2.3µM*	-12%	15µM*	1.8µM*
O=C(N/N=C/c1ccc(-c2cccc([N+](=O)[O-])c2)o1)c1ccc([N+](=O)[O-])cc1	-51*	?	?	?	-35%	16µM*
COc1cccc(NC(=O)C2CCC(CNS(=O)(=O)c3ccc4c(c3)CCCC(=O)N4)CC2)c1 (centres undefined)	.	.	12µM*	.	.	15µM*
COc1cc(CNCCO)cc(Cl)c1OCc1ccccc1Cl	-91*	?	?	?	3%[9.22 µM]	?
COc1ccc(CCNC(=O)c2ccc(-c3ccc([N+](=O)[O-])cc3Cl)o2)cc1OC	?	2%	7.3µM*	?	?	8.2µM*
COc1cccc2c1OCC(CN1CCN(Cc3ccccc3F)C(CCO)C1)=C2 (centres undefined)	-3	?	-21%	-10%	0.73µM*	-19%
COc1ccc(Nc2cc(C(=O)NCCCN3CCOCC3)c3ccccc3n2)c(OC)c1	-2	-4%	-4%	-1%	1%	-25%
CCC(=O)O[C@@H](OP(=O)(CCCCc1ccccc1)CC(=O)N1C[C@H](C2CCCCC2)C[C@H]1C(=O)O)C(C)C (some centres undefined)	.	1%	.	.	15%	.
Clc1nc(NCc2ccco2)c2ccccc2n1	.	.	?	.	.	7.1µM*
COc1ccc(C(=O)N/N=C/c2ccc(OC)c(CSc3ccccn3)c2)cc1	?	-5%	-5%	?	14%	-19%
CC1CC(C)(C)CC2(C1)NC(=O)N(CC(=O)Nc1c(F)cccc1F)C2=O (centres undefined)	-5	4%	6%	0%	-3%	3%
CNc1nc(C)c([N+](=O)[O-])c(Nc2ccc(OC)cc2)n1	8	2%	?	7%	-2%	23µM*
N#Cc1cnn(-c2nc3sc4c(c3c(=O)[nH]2)CCCC4)c1N	-14	-6%	21µM*	?	?	15µM*
COc1cccc(-c2nnc(NC(C)=O)o2)c1	-14	-1%	1%	-2%	-1%	-4%
C[C@@H]1CCCCO[C@H](CN(C)S(=O)(=O)c2ccccc2)[C@@H](C)CN([C@H](C)CO)C(=O)c2cc(NC(=O)Cc3ccccc3)ccc2O1	-1	.	21µM*	.	.	?
CCC(=O)Nc1nonc1-c1nc2ccccc2n1Cc1ccc(Cl)c(Cl)c1	83	0%	4%	.	5.2µM*	-19%
CCN(CC(=O)Nc1cc(Cl)ccc1C)C(=O)c1ccc2c(c1)NC(=O)C(C)S2 (centres undefined)	24	-1%	?	14%	-2%	?
O=C(NCc1ccccc1)c1onc(CSc2ccc(F)cc2)c1C(=O)NCc1ccccc1	-8	6%	18µM*	.	17%	?
Cc1cc(OCCOCC[N+](C)(C)Cc2ccccc2)ccc1C(C)(C)CC(C)(C)C	.	.	1.2µM*	.	.	1.1µM*
O=C1CCC(OCc2ccccc2)CCN1[C@H](CSc1ccccc1)Cc1ccccc1 (some centres undefined)	-5	.	?	.	.	16µM*
O=C1O[C@@H](c2ccccc2)C[C@@H](O)[C@H](O)CCCc2ccccc21	-2	.	-21%	.	.	?
O=C(c1cc(COc2ccc(F)cc2Cl)on1)N1CCN(C2CCCCC2)C(=O)C1	-4	1%	10µM*	-2%	17%	7.3µM*
SMILES	IL1B secr inh	SW480 rerep	DT40 TDP1 CPT	BCR signal inh	MCF10A rereplic	DT40 TDP1 no CPT
CCOc1ccccc1N1CCN(CC(O)COC2CCCc3ccccc32)CC1 (centres undefined)	-15	?	?	-5%	16%	?
CCCn1nc(NC(=O)COC)c2cc3cc(C)ccc3nc21	-30	0%	-12%	5%	2%	9%
Cc1ccc(S(=O)(=O)N(C)/N=C/c2ccc(C(=O)O)cc2)cc1	0	-1%	-1%	13%	-1%	9%
CC1CCC2(CC1)NC(=O)N(CC(=O)N1CCN(c3ccccc3)CC1)C2=O (centres undefined)	6	-10%	-21%	3%	-6%	0%
C/C=C/c1ccc2c(c1)O[C@H](CN(C)CC1CCOCC1)[C@@H](C)CN([C@H](C)CO)S2(=O)=O	19	.	23µM*	.	.	18µM*
O=C(NCCCN1CCCC1=O)c1cc(S(=O)(=O)N2CCOCC2)ccc1Cl	10	0%	3%	1%	-3%	13%
Cn1c(-c2ccc3ccccc3n2)nc2cnccc21	0	-2%	18µM*	?	4%	15µM*
O=C(c1ccco1)N1CCC(c2nc3c(nnn3Cc3ccc(F)cc3)c(=O)[nH]2)CC1	34	-2%	-3%	-2%	2%	6%
C/C(=N\O)c1ccc(Cl)cc1Cl	-3	-21%	5%	-5%	1%	-12%
Cc1ccc(C(=O)C[n+]2cccc3ccccc32)cc1	-11	2%	?	-4%	29%	18µM*
COCC(C)n1c(SCC(=O)N2CCc3ccccc3C2)nc2ccccc2c1=O (centres undefined)	-24	-2%	2.3µM*	-7%	-1%	1.8µM*
COc1ccc(NC(=O)CSc2nc3nc(C)cc(C)c3c(=O)[nH]2)cc1OC	21	-7%	-20%	1%	-4%	-8%
